The list is not random: actives were taken first. Their share in the collection is about 6.6%.
RGS4 inhibitor: Inhibitors of Regulator of G Protein Signaling (RGS) 4: qHTS. Regulator of G-protein signaling 4 (Homo sapiens), P49798. Transcreener GDP fluorescence polarization, RGS4-accelerated GTP hydrolysis. Potency, µM (doses to about 114 µM), for the others: at the highest dose activity change, negative = inhibition, actives largely listed as inhibitors. 0.039% of 390,000 active. AID 504845, 2011; note: % is set by controls: 0 for no effect and ±100 for the full control effect; nearly all actives have a fitted effect of over 75% in size
Target sequence (P49798 whole entry, looked up): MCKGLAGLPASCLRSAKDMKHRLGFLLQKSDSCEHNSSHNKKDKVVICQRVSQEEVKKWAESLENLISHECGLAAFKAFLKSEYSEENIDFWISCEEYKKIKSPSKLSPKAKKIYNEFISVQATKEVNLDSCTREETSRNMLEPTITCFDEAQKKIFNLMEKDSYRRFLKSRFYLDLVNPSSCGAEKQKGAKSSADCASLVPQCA
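MLSMR compounds (23 nl, pin-transferred) preincubated 10 min at room temperature with a 500nM (2x) first reagent, then RGS4 at 900nM (2x) plus Transcreener GDP mix added; fluorescence polarization (620/688 nm) read before and after 90 min at 30 °C.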
TSG101-PTAP inh: qHTS Assay for Iinhibitors of HIV-1 Budding by Blocking the Interaction of PTAP/TSG101; AID 493005, 2010; Tumor susceptibility gene 101 protein (Homo sapiens), Q99816; Potency, µM (top dose mostly 115 µM), without a hit: at the highest dose activity change, negative = inhibition, actives largely listed as inhibitors; Fluorescence polarization, FITC-PTAP peptide / Tsg101 binding; 340,000 tested, under 10 active; active = well fitted inhibition curve with a large enough effect in the main read-out, with a control signal flat, not every such curve was filed as active; inconclusive = small, poorly fitted or top-dose-only effect, or effect the other way, or a change in a side signal; inactive = no such curve, though single readings can be large or run the other way; note: % of control where 0% means no effect
Target sequence (Q99816 whole entry, looked up): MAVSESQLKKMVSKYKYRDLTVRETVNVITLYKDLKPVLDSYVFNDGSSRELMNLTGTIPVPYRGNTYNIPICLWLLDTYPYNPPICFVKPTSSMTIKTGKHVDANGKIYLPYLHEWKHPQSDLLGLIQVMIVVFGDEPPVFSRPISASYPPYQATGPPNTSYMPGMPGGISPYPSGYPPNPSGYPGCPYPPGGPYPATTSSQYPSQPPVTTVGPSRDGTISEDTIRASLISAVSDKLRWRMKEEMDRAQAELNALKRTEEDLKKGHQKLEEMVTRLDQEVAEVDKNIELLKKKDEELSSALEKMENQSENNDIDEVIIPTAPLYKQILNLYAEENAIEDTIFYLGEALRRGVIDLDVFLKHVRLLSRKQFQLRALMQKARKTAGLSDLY
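Tsg101 binding domain (10 uM final) was mixed with compound and a FITC-labeled PTAP peptide (50 nM final) in HEPES pH 7.5 buffer with NaCl, Tween 20, EDTA and TCEP; fluorescence polarization was read after 20 min at r.t.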
KB-V1 cytotox: qHTS assay for MDR1-selective chemotherapeutics: Primary screen using the drug-selected MDR subline cells KB-V1 | 3.4% of 400,000 active | KB-V1 MDR cells viability, CellTiter-Glo, 72 h | Potency, µM (top dose mostly 46.1 µM), actives largely listed as cytotoxic | AID 1347076, 2019; note: % is set by controls: 0 for no effect and ±100 for the full control effect; nearly all actives have a fitted effect of over 60% in size
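qHTS viability screen in drug-selected KB-V1 MDR cells: 72 h compound treatment at 37 degrees C, ATP luminescence end point.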
MCF10A rerep: A quantitative high throughput screen for small molecules that induce DNA re-replication in MCF 10a normal breast cells. MCF 10A DNA re-replication, Hoechst nuclear intensity, 48 h. Potency, µM (doses to about 46.1 µM), without a hit: at the top dose activity, positive = re-replication, most hits filed as activators. 2.9% of 350,000 active. AID 624296, 2012; note: % of control where 0% means no effect; nearly all actives have a fitted effect of over 50% in size
KB-3-1 tox: qHTS assay for MDR1-selective chemotherapeutics: Primary screen using the parental adenocarcinoma cell KB-3-1. Potency, µM (titrated, usually from 46.1 µM), usual class: cytotoxic. AID 1347075, 2019. KB-3-1 viability, CellTiter-Glo ATP luminescence, 72 h. 1.4% of 400,000 active; note: % is set by controls: 0 for no effect and ±100 for the full control effect; nearly all actives have a fitted effect of over 60% in size
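Here the drug-naive KB-3-1 line serves as comparator for MDR sub-line selectivity; cells received compound titrations, 72 h at 37 °C, then CellTiter-Glo readout.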
SW480 rerep: A quantitative high throughput screen for small molecules that induce DNA re-replication in SW480 colon adenocarcinoma cells; SW480 DNA re-replication, Hoechst DNA content imaging, 48 h; Potency, µM (doses to about 46.1 µM), inactives show top-dose re-replication activation, usual class: activators; 1.8% of 340,000 active; AID 624297, 2012; note: % of control where 0% means no effect; nearly all actives have a fitted effect of over 55% in size
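Image-based read-out: total Hoechst fluorescence of nuclei (405 nm excitation, 500-530 nm emission), with hits raising the fraction of high-intensity nuclei. SW480 colon cells incubated 48 hr with compounds at 37 C.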
* marks the source's active call; other numbers are inactive results; [ ] = dose if it differs, or a comment. Unless noted, calls come from the whole dose curve; as a rule, active = well fitted curve in the direction sought with a large enough effect; inconclusive = small, poorly fitted or top-dose-only effect, or another doubt; inactive = no such curve, though single readings can be large; an effect the other way counts as inactive or inconclusive. Potency is the fitted concentration of half-maximal effect.

CC(C)(C)C(=O)COC(=O)c1c2c(nc3ccccc13)CCC2 was read as RGS4 inhibitor -6%, TSG101-PTAP inh -2%, KB-V1 cytotox inactive, MCF10A rerep -3%, KB-3-1 tox inactive and SW480 rerep 2%.
O=C(NC(=S)N1CCN(c2ccc([N+](=O)[O-])cc2)CC1)c1ccccc1Cl was read as RGS4 inhibitor 9%, TSG101-PTAP inh 0%, KB-V1 cytotox inactive, MCF10A rerep 2%, KB-3-1 tox inactive and SW480 rerep 4%.
CCn1c(SCC(N)=O)nnc1-c1ccc2[nH]c(C)c(C)c2c1 was read as RGS4 inhibitor 4%, TSG101-PTAP inh -10%, KB-V1 cytotox 21µM*, MCF10A rerep 10%, KB-3-1 tox 5.8µM* and SW480 rerep -2%.
For O=C(COc1ccc(Cl)cc1)Nc1ccc(C(=O)OCc2cc(=O)n3ccsc3n2)cc1 the results were RGS4 inhibitor inconclusive, KB-V1 cytotox inactive and KB-3-1 tox inactive.
For CC(C)N1C(=O)S/C(=C/c2ccc(Sc3nc4ccccc4[nH]3)o2)C1=O the results were RGS4 inhibitor -11%, TSG101-PTAP inh -2%, KB-V1 cytotox 23µM*, MCF10A rerep inconclusive, KB-3-1 tox inconclusive and SW480 rerep inconclusive.
`O=C1CCCC2=C1C1(CCCOC1)N=C(Nc1nc3ccccc3o1)N2` (stereo not given) gave KB-V1 cytotox inconclusive and KB-3-1 tox inactive.
For CC(C)(C)OC(=O)N1CCC(c2c(C(=O)N3CCN(c4ccccc4F)CC3)cnn2-c2ccccc2Cl)CC1 the results were RGS4 inhibitor -6%, KB-V1 cytotox inactive and KB-3-1 tox inactive.
Screening CC1(C)Oc2c(ccc(O)c2CN2CCOCC2)C2=C1CCCC2 returned RGS4 inhibitor -24%, TSG101-PTAP inh 0%, KB-V1 cytotox 18µM*, MCF10A rerep 24%, KB-3-1 tox inactive and SW480 rerep -9%.
`Cc1ccc(N2C(=O)c3ccccc3C2=O)cc1` gave RGS4 inhibitor -17%, TSG101-PTAP inh -4%, KB-V1 cytotox inactive, MCF10A rerep -12%, KB-3-1 tox inactive and SW480 rerep 3%.
For CC(C)N(C(=O)N1CCN(c2ccnc3cc(Cl)ccc23)CC1)C(C)C the results were RGS4 inhibitor -10%, TSG101-PTAP inh 0%, KB-V1 cytotox inconclusive, MCF10A rerep 16µM*, KB-3-1 tox inactive and SW480 rerep 10%.
CCCCCCCCn1c(=O)c(C(=O)OCC)c(O)c2ccccc21 was read as RGS4 inhibitor -4%[11.4 µM], TSG101-PTAP inh -6%, KB-V1 cytotox inactive, MCF10A rerep inconclusive, KB-3-1 tox inactive and SW480 rerep -1%.
For CCCCn1c(SCC(=O)N2CCC(C)CC2)nc2ccsc2c1=O the results were RGS4 inhibitor 21%, TSG101-PTAP inh -4%, KB-V1 cytotox 1.2µM*, MCF10A rerep 12%, KB-3-1 tox inactive and SW480 rerep 2%.
Screening Fc1ccccc1-c1nnc2c3ccccc3nc(N3CCOCC3)n12 returned RGS4 inhibitor 33%, TSG101-PTAP inh -4%, KB-V1 cytotox inactive, MCF10A rerep 2%, KB-3-1 tox inactive and SW480 rerep 0%.
For Cc1ccc(C)n1-c1ccc(N2CCOCC2)c([N+](=O)[O-])c1 the results were RGS4 inhibitor 11%, TSG101-PTAP inh 0%, KB-V1 cytotox inactive, MCF10A rerep inconclusive, KB-3-1 tox inconclusive and SW480 rerep inconclusive.
Screening CN(CCOc1ccccc1)CC(O)COc1ccccc1 (stereo not given) returned RGS4 inhibitor 24%, TSG101-PTAP inh 0%, KB-V1 cytotox inactive, MCF10A rerep -5%, KB-3-1 tox inactive and SW480 rerep 4%.
Screening CCOc1ccc2[nH]c(=O)c(CN(Cc3ccc(F)cc3)C(=O)c3ccco3)cc2c1 returned RGS4 inhibitor -11%, TSG101-PTAP inh -3%, KB-V1 cytotox 15µM*, MCF10A rerep inconclusive, KB-3-1 tox 16µM* and SW480 rerep inconclusive.
O=C(/C=C/c1ccco1)Nc1ccccn1 was read as RGS4 inhibitor -13%, TSG101-PTAP inh 0%, KB-V1 cytotox inconclusive, MCF10A rerep 15µM*, KB-3-1 tox 5.8µM* and SW480 rerep 5.2µM*.
`CCCCC[n+]1ccn(C2=C([O-])c3ccccc3C(=O)/C2=N\S(=O)(=O)c2ccccc2)c1` gave RGS4 inhibitor 5%, TSG101-PTAP inh -5%, KB-V1 cytotox inactive, MCF10A rerep 19%, KB-3-1 tox inconclusive and SW480 rerep 11µM*.
`C/C=C/C(=O)[C@@H](C)[C@@H](/C=C/C[Si](C)(C)C)C(C)C` gave RGS4 inhibitor -2%.
CC(C)c1ccc(Nc2c(-c3ccccn3)nc3ccccn23)cc1 was read as RGS4 inhibitor -28%, KB-V1 cytotox inconclusive and KB-3-1 tox inconclusive.
`COc1ccccc1N1CCN(/N=C/c2cc([N+](=O)[O-])ccc2Cl)CC1` gave RGS4 inhibitor -21%, TSG101-PTAP inh 0%, KB-V1 cytotox inactive, MCF10A rerep 0.58µM*, KB-3-1 tox inactive and SW480 rerep -79%.
Screening Cc1ccc(NC(=O)CN2C(=O)c3cccnc3Sc3ccccc32)cc1C returned RGS4 inhibitor -18%.
For COC(=O)Cn1nc(-c2ccc(C)c(S(=O)(=O)N(C)C)c2)c2ccccc2c1=O the results were RGS4 inhibitor 6%, TSG101-PTAP inh -1%, KB-V1 cytotox 18µM*, MCF10A rerep 17%, KB-3-1 tox inactive and SW480 rerep -2%.
`COc1ccccc1NC(=O)Nc1nnc(C(C)C)s1` gave RGS4 inhibitor -20%, TSG101-PTAP inh 0%, KB-V1 cytotox inactive, MCF10A rerep -6%, KB-3-1 tox inactive and SW480 rerep -4%.
`COc1ccc(CCNC(=O)c2cccnc2)cc1` gave RGS4 inhibitor 7%, TSG101-PTAP inh -7%, KB-V1 cytotox inactive, MCF10A rerep 16µM*, KB-3-1 tox inactive and SW480 rerep inconclusive.

Screening results deposited in PubChem by National Center for Advancing Translational Sciences (NCATS).
